The source of these data is PubChem BioAssay (EPA / NIEHS).

Calls of active or inactive are those of the source. The calls were made as follows: active = hit-call score of the fitted dose curve at least 0.9, where 1 is the maximum; inactive = score below 0.9.

Read-out in one assay: Interleukin-8 (IL8), CXCL8 (gene 3576)
In words: BSK_SAg_IL8: BioMAP Diversity Plus: SAg Assay for Interleukin-8 (IL8) Biomarker Activity (AID 2283094). Particulars: primary human HUVEC with PBMC; actives raise or lower the signal. In a few lines:
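In this co-culture of human umbilical vein endothelium with peripheral blood mononuclear cells, IL-8 is assayed by ELISA at 24 h. DMSO serves as baseline for bidirectional curve fitting.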
`CS(=O)(=O)c1ccc([C@@H](C[C@H]2CCC(=O)C2)C(=O)Nc2cnccn2)cc1Cl`: the outcome was inactive.

In the case of `O=C(O)c1cccnc1`, the outcome was inactive.

As for `CCc1cc(C2=C(C(=O)O)N(c3ccccc3C(F)(F)F)S(=O)(=O)c3ccccc32)cc2c1OCO2`, the outcome was inactive.

As for `CC(C)NCC(O)c1ccc(O)c(O)c1` (stereo unspecified), the outcome was inactive.

`Cc1cn([C@H]2C=C[C@@H](CO)O2)c(=O)[nH]c1=O`: the outcome was inactive.

`CCCCC(CC)COC(=O)CCCCCCCC(=O)OCC(CC)CCCC` (stereo unspecified): the outcome was inactive.

Take `Cc1ccc(C(C)(C)C)c(O)c1`: the result was inactive.

On to `CCCCC(CC)CO` (stereo unspecified), for which the result was inactive.

As for `CC(N)=O`, the outcome was inactive.

What is called AC50 is the midpoint of the concentration-response curve, whichever way the signal moves. Regarding `O=C1OC(c2ccc(O)cc2)(c2ccc(O)cc2)c2ccccc21`, the half-maximal activity concentration (AC50) is 20 µM (active).

In the case of `CC(=O)CC(c1ccccc1)c1c(O)c2ccccc2oc1=O` (stereo unspecified), the outcome was inactive.

Regarding `Cc1cc(SC2=C(O)C[C@@](CCc3ccc(N)cc3)(C(C)C)OC2=O)c(C(C)(C)C)cc1CO`, the result was inactive.

For the compound `Oc1ccccc1O`, the outcome was inactive.

For the compound `CCc1nc(N)nc(N)c1-c1ccc(Cl)cc1`, the outcome was inactive.

In the case of `CCCCOC(=O)CCCCC(=O)OCCCC`, the outcome was inactive.

On to `O=NO`, for which the result was inactive.

On to `Cn1cnc2c1c(=O)[nH]c(=O)n2C`, for which the result was inactive.

For the compound `Cc1c(C)c2c(c(C)c1O)CCC(C)(COc1ccc(CC3SC(=O)NC3=O)cc1)O2` (stereo unspecified), the concentration at half-maximal activity (AC50) is 32.8 µM (active).

For the compound `CCCC(=O)O`, the result was inactive.

Take `O=C(O)c1[nH]n(-c2ccc(S(=O)(=O)O)cc2)c(=O)c1N=Nc1ccc(S(=O)(=O)O)cc1`: the outcome was inactive.

Turning to `C=CCc1ccc(OC)c(OC)c1`, the outcome was inactive.

For the compound `OCC(O)CO`, the result was inactive.

For the compound `CC(=O)O`, the outcome was inactive.

For `CCOCCOCCO`, the outcome was inactive.

`CC(C)c1cccc(C(C)C)c1NC(=O)NS(=O)(=O)c1cc(C(C)(C)O)co1`: the result was inactive.

Regarding `CCCCCCCC(=O)OC`, the outcome was inactive.

For the compound `Nc1nc(Cl)nc2c1ncn2[C@H]1C[C@H](O)[C@@H](CO)O1`, the result was inactive.

As for `CCCCCCC(CCCCCCCCCCC(=O)OCC(COC(C)=O)OC(C)=O)OC(C)=O` (stereo unspecified), the result was inactive.

`c1ccc2occc2c1`: the result was inactive.

As for `CCCCc1nc2cccnc2n1Cc1ccc(-c2ccccc2-c2nnn[nH]2)cc1`, the outcome was inactive.

Read-out in a further assay: not listed separately
In words: BSK_SAg_Proliferation: Cell Proliferation Assessment in the BioMAP Diversity Plus: SAg Assay (AID 2283095).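 Also: relative cell number as total protein by SRB absorbance in sub-confluent culture.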 Particulars: primary human HUVEC with PBMC. In a few lines: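 Readout is SRB-stained protein (560 nm) in a primary human HUVEC and PBMC co-culture; sub-confluent cultures are read at 96 h. Activity is fitted bidirectionally using DMSO as baseline.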
For the compound `CS(=O)(=O)c1ccc([C@@H](C[C@H]2CCC(=O)C2)C(=O)Nc2cnccn2)cc1Cl`, the outcome was inactive.

As to `O=C(O)c1cccnc1`, the outcome was inactive.

As for `CCc1cc(C2=C(C(=O)O)N(c3ccccc3C(F)(F)F)S(=O)(=O)c3ccccc32)cc2c1OCO2`, the half-maximal activity concentration (AC50) is 15.3 µM (active).

For `CC(C)NCC(O)c1ccc(O)c(O)c1` (stereo unspecified), the AC50 is 24.5 µM (active).

For the compound `Cc1cn([C@H]2C=C[C@@H](CO)O2)c(=O)[nH]c1=O`, the result was inactive.

As for `CCCCC(CC)COC(=O)CCCCCCCC(=O)OCC(CC)CCCC` (stereo unspecified), the result was inactive.

With `Cc1ccc(C(C)(C)C)c(O)c1`, the outcome was inactive.

On to `CCCCC(CC)CO` (stereo unspecified), for which the result was inactive.

For `CC(N)=O`, the result was inactive.

Regarding `O=C1OC(c2ccc(O)cc2)(c2ccc(O)cc2)c2ccccc21`, the AC50 is 29.3 µM (active).

Regarding `CC(=O)CC(c1ccccc1)c1c(O)c2ccccc2oc1=O` (stereo unspecified), the outcome was inactive.

Turning to `Cc1cc(SC2=C(O)C[C@@](CCc3ccc(N)cc3)(C(C)C)OC2=O)c(C(C)(C)C)cc1CO`, the result was inactive.

Take `Oc1ccccc1O`: the AC50 is 24.5 µM (active).

For the compound `CCc1nc(N)nc(N)c1-c1ccc(Cl)cc1`, the outcome was inactive.

With `CCCCOC(=O)CCCCC(=O)OCCCC`, the result was inactive.

On to `O=NO`, for which the result was inactive.

Turning to `Cn1cnc2c1c(=O)[nH]c(=O)n2C`, the outcome was inactive.

Consider `Cc1c(C)c2c(c(C)c1O)CCC(C)(COc1ccc(CC3SC(=O)NC3=O)cc1)O2` (stereo unspecified), for which the concentration at half-maximal activity (AC50) is 14.1 µM (active).

Regarding `CCCC(=O)O`, the half-maximal activity concentration (AC50) is 33.7 µM (active).

Consider `O=C(O)c1[nH]n(-c2ccc(S(=O)(=O)O)cc2)c(=O)c1N=Nc1ccc(S(=O)(=O)O)cc1`, for which the result was inactive.

`C=CCc1ccc(OC)c(OC)c1`: the result was inactive.

Turning to `OCC(O)CO`, the outcome was inactive.

`CC(=O)O`: the result was inactive.

`CCOCCOCCO`: the result was inactive.

Consider `CC(C)c1cccc(C(C)C)c1NC(=O)NS(=O)(=O)c1cc(C(C)(C)O)co1`, for which the result was inactive.

For the compound `CCCCCCCC(=O)OC`, the outcome was inactive.

For `Nc1nc(Cl)nc2c1ncn2[C@H]1C[C@H](O)[C@@H](CO)O1`, the AC50 was 0.147 µM (active).

For the compound `CCCCCCC(CCCCCCCCCCC(=O)OCC(COC(C)=O)OC(C)=O)OC(C)=O` (stereo unspecified), the outcome was inactive.

For the compound `c1ccc2occc2c1`, the outcome was inactive.

Turning to `CCCCc1nc2cccnc2n1Cc1ccc(-c2ccccc2-c2nnn[nH]2)cc1`, the outcome was inactive.

Read-out in another assay: not listed separately
The experiment in a line: BSK_SAg_SRB: Viability Assessment in the BioMAP Diversity Plus: SAg Assay (AID 2283096).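 Also: cells read one day after compound addition; hits may be either gain or loss of signal compared with DMSO.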 The following applies: primary human HUVEC with PBMC. The gist of the method: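 Total protein by sulforhodamine B staining, 24 h after dosing, in HUVEC–PBMC co-culture; DMSO-referenced bidirectional fitting.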
For the compound `O=C(O)c1cccnc1`, the outcome was inactive.

With `CCc1cc(C2=C(C(=O)O)N(c3ccccc3C(F)(F)F)S(=O)(=O)c3ccccc32)cc2c1OCO2`, the result was inactive.

For the compound `Cc1cn([C@H]2C=C[C@@H](CO)O2)c(=O)[nH]c1=O`, the result was inactive.

Turning to `CCCCC(CC)COC(=O)CCCCCCCC(=O)OCC(CC)CCCC` (stereo unspecified), the outcome was inactive.

On to `CC(N)=O`, for which the outcome was inactive.

As to `O=C1OC(c2ccc(O)cc2)(c2ccc(O)cc2)c2ccccc21`, the result was inactive.

As for `Cc1cc(SC2=C(O)C[C@@](CCc3ccc(N)cc3)(C(C)C)OC2=O)c(C(C)(C)C)cc1CO`, the result was inactive.

For the compound `Oc1ccccc1O`, the half-maximal activity concentration (AC50) is 8.32 µM (active).

For `CCCCOC(=O)CCCCC(=O)OCCCC`, the result was inactive.

For the compound `O=NO`, the result was inactive.

Take `Cn1cnc2c1c(=O)[nH]c(=O)n2C`: the result was inactive.

With `O=C(O)c1[nH]n(-c2ccc(S(=O)(=O)O)cc2)c(=O)c1N=Nc1ccc(S(=O)(=O)O)cc1`, the result was inactive.

For `C=CCc1ccc(OC)c(OC)c1`, the result was inactive.

For the compound `CCOCCOCCO`, the result was inactive.

Take `CC(C)c1cccc(C(C)C)c1NC(=O)NS(=O)(=O)c1cc(C(C)(C)O)co1`: the outcome was inactive.

On to `CCCCCCC(CCCCCCCCCCC(=O)OCC(COC(C)=O)OC(C)=O)OC(C)=O` (stereo unspecified), for which the result was inactive.
